Measurements taken from PubChem BioAssay (NCI).
Compounds without any hit were thinned out: in the full panel of roughly 83,000, 20% have a hit.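 Percent growth is the endpoint: 0 to 100 indicates growth inhibition (40 means 60% inhibition), 0 means no net growth, and negative values indicate cell death.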 A number with no mark means an inactive call. Active and inactive are the calls of the source. The calls were made as follows: active = growth percent below 10; inactive = the rest.

Tests used:
Experiment in all cases: NCI-60 one-dose screen, 48 h (100 = growth as untreated, 0 = no growth, -100 = all killed)
Details in all cases: 10 µM unless noted
HCT-15 colon = system: HCT-15 colon
PC-3 prostate = system: PC-3 prostate
SK-MEL-5 melanoma = system: SK-MEL-5 melanoma
LOX IMVI melanoma = system: LOX IMVI melanoma
SK-MEL-28 melanoma = system: SK-MEL-28 melanoma
HT29 colon = system: HT29 colon
SNB-19 CNS = system: SNB-19 CNS
U251 CNS = system: U251 CNS
UACC-62 melanoma = system: UACC-62 melanoma
SNB-75 CNS = system: SNB-75 CNS

| Structure (SMILES) | growth (HCT-15 colon) | growth (PC-3 prostate) | growth (SK-MEL-5 melanoma) | growth (LOX IMVI melanoma) | growth (SK-MEL-28 melanoma) | growth (HT29 colon) | growth (SNB-19 CNS) | growth (U251 CNS) | growth (UACC-62 melanoma) | growth (SNB-75 CNS) |
| --- | --- | --- | --- | --- | --- | --- | --- | --- | --- | --- |
| CCCCCCCCCCCCCC | 106% | 88.1% | 108% | 94.9% | 106% |  |  |  |  |  |
| COc1ccccc1CNCCCN1C(=O)c2ccc3c4c(ccc(c24)C1=O)C(=O)N(CCCCNCCCN)C3=O | 74.6% | 43.7% | -97.1% (active) | -10% (active) | -19.4% (active) | -20.1% (active) | -70.3% (active) | -84.3% (active) | -68.7% (active) |  |
| Fc1ccc(-c2nc(-c3ccc(-c4nc5ccc(F)cc5[nH]4)cc3)no2)cc1 | 86.1% | 68.7% | 74.4% | 43.5% | 80.5% | 84.7% | 82.5% | 82.9% | 75.5% |  |
| Nc1ccc(C2=NNC(=O)Cc3cc4c(cc32)OCCO4)cc1Cl | 28.9% | 53% | 29.8% | 39% | 56.4% | 9.09% (active) | 57.5% |  | 38% |  |
| CCOC(=O)C#Cc1c(C(=O)OCC)nnn1[C@@H]1O[C@H](COC(C)=O)[C@@H](OC(C)=O)[C@H]1OC(C)=O | 44% | 102% | 96.6% | 85.8% | 107% | 88.9% | 93% | 100% | 93.1% |  |
| O=C(O)c1cc2cc(OCc3ccccc3)ccc2[nH]1 | 92.3% | 102% | 84.1% | 96.7% | 48% | 114% | 86.4% | 105% | 79.3% |  |
| CN(C)N1C(=O)c2c(Cl)c(Cl)c(Cl)c(Cl)c2C1=O | 109% | 99.2% | 101% | 96.8% | 112% | 107% | 108% | 102% | 104% |  |
| C[N+](C)(C)CCCCCCCCCC[N+](C)(C)C | 107% | 89.3% | 97.4% | 84.7% |  |  | 98.7% | 91.1% | 91.7% | 89.3% |
| COc1ccc(-n2nc(C(=O)Nc3ccc(F)cc3)nc2-c2cc(OC)c(OC)c(OC)c2)cc1 | 82.2% | 79.2% | 80.3% | 94.3% | 119% | 95.8% | 92.3% |  | 83.7% |  |
| CC1=CC(=O)OC1C/C=C(\C)CCC1[C@@]2(C)CCC[C@@](C)(C(=O)O)C2CC[C@@]1(C)O (some centres not stated) | 14.1% | 59.1% | -23.8% (active) | 97.3% | 26.7% | 86.8% | 53.3% | 35.4% | 15.4% |  |
| CN1C(=O)N(C)C2C1NN=c1s/c(=C\c3ccsc3)c(=O)n12 (configuration not stated) | 24.7% | 38.5% | 41.6% | 37.7% | 67.8% | 9.4% (active) | 39.6% | 30.6% | 28.3% |  |
| CCN(CC)CCCCCCCCNc1c2ccc(Cl)cc2nc2ccc(OC)cc12 | -39% (active) | -56.4% (active) | -97.7% (active) | -78.2% (active) | -85.8% (active) |  | -30.9% (active) |  |  | -85.6% (active) |
| O=C(Nc1cccc(-n2ccc3c(NC(=O)c4ccccc4)nccc32)c1)c1ccc(Cl)c(Cl)c1 | -62% (active) | -60.5% (active) | -100% (active) | -84.4% (active) | -60.4% (active) |  | -40.3% (active) |  | -61.3% (active) | 2.32% (active) |
| COc1ncnc2[nH]cc(CN3CCN(c4ccc(F)cc4)CC3)c12 | 104% | 100% | 103% | 106% | 114% | 91.2% | 102% | 99.2% | 106% |  |
| CN(C)c1nc(-c2cccs2)n2nc(-c3ccco3)cc2n1 | 79.4% | 91.2% | 94.1% |  | 117% | 93.4% | 102% | 93.6% | 89.7% |  |
| O=[N+]([O-])c1ccc(Sc2nc(Cl)nc(NC3CCCC3)n2)cc1 | -92.4% [100 µM] (active) | -89.5% [100 µM] (active) | -90.3% [100 µM] (active) | -87.9% [100 µM] (active) | -97.8% [100 µM] (active) | -72.6% [100 µM] (active) | -95.5% [100 µM] (active) |  | -97.4% [100 µM] (active) |  |
| CC[C@H](C)[C@H](N)C(=O)O | 107% | 99.1% | 101% | 98.7% | 109% | 109% | 105% | 107% | 102% |  |
| COc1ccc([C@H]2c3[nH]c4ccccc4c3C[C@H]3C(=O)N(CCCCCCC(=O)NO)CC(=O)N23)cc1 | 81% | 11.9% | 12.4% | 13.1% | 4.8% (active) | 35% | 48.5% | 30.4% | 9.81% (active) |  |
| Clc1ccc(-c2cnc3nonc3n2)s1 | 54.4% | 51.8% | 24.5% | 36.5% | 94.4% | 83% | 91.4% | 87.9% | 54.9% |  |
| CC(=O)OC[C@H]1O[C@@H](n2c(=O)cc(N)[nH]c2=O)C(OC(C)=O)[C@@H]1OC(C)=O (some centres not stated) | 99.7% | 95.3% | 99.5% | 99.9% | 110% | 106% | 98.7% | 97.7% | 94.6% |  |
| CN1C(=O)NC(Cc2c[nH]c3c(Cl)cccc23)C1=O (configuration not stated) | 99.5% | 82.9% | 98.5% | 99.7% | 115% | 110% | 106% | 92.8% |  |  |
| COc1ccc(C(=O)C(CN(C)C)c2ccc(OC)cc2)cc1 (configuration not stated) | 30.4% | 39.1% | 95.5% | 31.3% | 79% | 13.2% | 90.7% | 69.2% | 32.1% |  |
| COc1nccc2c(Sc3ccccc3)nc(N)nc12 | 100% | 84.7% | 99.2% | 107% | 106% | 108% | 117% | 110% | 102% |  |
| ClC1=NC(Cl)C(Cl)=N/C1=N\c1ncn[nH]1 (configuration not stated) | -71.9% (active) | 20.3% | 74.1% | -50.7% (active) | 15.1% | -62.8% (active) | 111% | -50.5% (active) | 83.6% |  |
| CC(C)(C)OC(=O)N1CCCN(CCNc2nccc(-c3c(-c4cccc(O)c4)nc4sccn34)n2)S1(=O)=O | 99.9% | 85% | 86.9% | 32.3% | 45.4% | 56.7% | 126% | 117% | 12.1% |  |
| O=C1Nc2ccccc2/C1=C\c1nc(C2CCN(S(=O)(=O)c3ccc(F)cc3)CC2)n2ccccc12 | 90.5% | 65.6% | 75.3% | 49.2% | 60.3% | 67.7% | -6.15% (active) | 41.3% | 39.1% |  |
| O=C(c1ccccc1)C(CCc1ccccn1)CCc1ccccn1 | 96.6% | 86.8% | 100% |  | 106% | 96.7% | 94.1% | 101% | 86.1% |  |
| Cc1ccccc1Nc1n[nH]c(Cc2ccccc2)n1 | 108% | 86.5% | 93.9% | 95.5% | 113% | 79.1% | 97.6% | 94.3% |  |  |
